Epigenetic mod – qHTS Assay for Epigenetic Modulators. hit rate 0.09% among 68,000. mouse C127i GFP locus derepression, cytometry, 30 h. AID 597, 2007. Potency, µM (highest dose often 46.1 µM)
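Murine C127i mammary cells carrying a silenced, stably integrated CMV-driven GFP reporter were treated with compound for 30 hours at 37 C. After PBS washes, GFP-positive cells were counted by laser-scanning microplate cytometry.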
PK Bst – Pyruvate Kinase; hit rate 1.2% among 51,000; purified pyruvate kinase, luminescence ATP production; ribose 5-phosphate activator present at AC10; Potency, µM; in the data active means potency below about 11 µM; inconclusive means mostly about 12 µM to 25 µM;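 the screen sought inhibitors and activators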
Ub-GFP proteasome – Ubiquitin-GFP Assay; Ubiquitin-GFP reporter cells, proteasome inhibition, GFP fluorescence; response scale: untreated = 0%, 10 µM MG-132 = 100%; Potency, µM (series often up to 45.9 µM), most hits filed as activators; 67,000 tested, under 10 active; AID 526, 2006; active means well fitted activation curve with a large enough effect, not every such curve was filed as active; inconclusive means small, poorly fitted or top-dose-only effect, or another doubt; inactive means no such curve, though single readings can be large or run the other way
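Proteasome block read as GFP accumulation: ubiquitin(G76V)-GFP U2OS cells exposed to compound (2.9 nM–46 uM) for 4 hr at 37 C. Normalization used untreated cells as 0% and 10 uM MG-132 as 100%; concentration-response curves fitted.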
FLuc inh – qHTS Assay for Inhibitors of Firefly Luciferase; Luciferin 4-monooxygenase (Photinus pyralis), P08659; purified firefly luciferase, luminescence, 8 min; Potency, µM (doses to about 57.1 µM), usual class: inhibitors; hit rate 2.2% among 72,000; further: nearly all actives have a fitted effect of over 40% in size
Target sequence (P08659 whole entry, looked up): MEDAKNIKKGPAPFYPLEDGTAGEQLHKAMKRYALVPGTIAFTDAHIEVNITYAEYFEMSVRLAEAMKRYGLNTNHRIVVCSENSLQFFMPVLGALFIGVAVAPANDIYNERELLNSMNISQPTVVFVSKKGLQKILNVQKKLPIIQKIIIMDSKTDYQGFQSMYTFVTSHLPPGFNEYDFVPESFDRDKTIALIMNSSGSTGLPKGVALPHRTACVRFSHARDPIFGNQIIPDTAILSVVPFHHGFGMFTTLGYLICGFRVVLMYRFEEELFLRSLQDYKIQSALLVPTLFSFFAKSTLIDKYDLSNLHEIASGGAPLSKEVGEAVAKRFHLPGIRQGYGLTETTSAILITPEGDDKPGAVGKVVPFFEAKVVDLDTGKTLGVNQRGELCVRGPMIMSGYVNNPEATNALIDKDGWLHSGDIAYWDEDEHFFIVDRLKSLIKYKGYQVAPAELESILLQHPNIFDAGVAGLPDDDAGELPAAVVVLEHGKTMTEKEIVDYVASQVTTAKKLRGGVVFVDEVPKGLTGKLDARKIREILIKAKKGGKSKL
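qHTS concentration-response profiling: light output of P. pyralis luciferase with luciferin and 10 uM ATP, imidazole buffer pH 7.2. Read by luminescence after 8-min room-temperature incubation.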
HBB splice mod – qHTS Assay for Modulators of Hemoglobin Beta Chain Splicing; HBB splicing reporter cell assay, activation; EGFP reporter with mutant IVS2-654 intron; response scale: normalised to 500 nM splice-correcting PNA; Potency, µM (doses to about 46.1 µM), usual class: activators; hit rate 0.06% among 65,000; AID 925, 2007
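HeLa cells stably expressing EGFP interrupted by mutant beta-globin intron 2 (IVS2-654), 500/well in 2% FCS. Treated with compound for 2 days at 37C. Splicing correction scored as total well GFP intensity (488 nm excitation, 500-520 nm emission); 500 nM antisense PNA served as control.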
Hits are given with their value; . = inactive; ? = inconclusive; / = not tested or not shown; [ ] = another dose, or the depositor's remark. Compounds with a hit are over-represented: about 2.6% of the library has one in this group of screens. Unless noted, the call rests on the fitted dose curve; in most records, active means well fitted curve in the direction sought with a large enough effect; inconclusive means small, poorly fitted or top-dose-only effect, or another doubt; inactive means no such curve, though single readings can be large; an effect the other way counts as inactive or inconclusive.

SMILES | Epigenetic mod | PK Bst | Ub-GFP proteasome | FLuc inh | HBB splice mod
Clc1cccc(-c2nnc(-c3ccccc3)o2)c1 | . | / | . | 5.01µM | .
O=C(Nc1nc(-c2nc3ccccc3s2)cs1)c1ccco1 | / | / | . | . | .
COCCn1c(=O)c(-c2cn(C)c3ccccc23)nc2cnc(Oc3ccccc3)nc21 | .[9.22 µM] | / | . | .[11.4 µM] | .
Brc1cccc(-c2nnc(-c3ccccc3)o2)c1 | . | . | . | 15.8µM | .
CC(C)(C)c1ccc(-c2nc(C#N)c(NCc3ccncc3)o2)cc1 | . | / | / | 20µM | .[0.369 µM]
COCCNc1ncnc2ccc(-c3ccc(C(=O)N(C)C)cc3)cc12 | .[9.22 µM] | / | . | .[2.29 µM] | .
CC(C)(C)n1ncc2c(=O)n(CC(=O)OCc3ccccc3)cnc21 | . | 0.54 | . | 0.398µM | .
CS(=O)(=O)Nc1ccc(Nc2c3ccccc3nc3ccccc23)cc1 | .[9.22 µM] | / | .[9.17 µM] | .[11.4 µM] | .[9.22 µM]
CC1(C)CNC(=O)c2sc(N3CCCCC3)nc2C1 | . | . | . | 2µM | .
Cc1c(-c2nc(N)nc(Nc3ccccc3F)n2)oc2ccccc12 | . | / | . | 13µM | .
O=C(Nc1ccc2nc(-c3ccco3)[nH]c2c1)c1cccs1 | . | 10 | . | 13µM | .
O=C1CCC[C@@H](C2=CCCCC2=O)C1 | / | / | / | .[11.4 µM] | .[9.22 µM]
O=C(Nc1cccc(Br)c1)c1cc2ccccc2o1 | . | / | . | 7.9µM | .
CCC1OCCC=CC1C (centres undefined) | / | / | / | / | .[9.22 µM]
Cc1ccc(S(=O)(=O)Nc2ccc3c(c2)ncn3C(C)(C)C)cc1 | . | / | . | . | .[9.22 µM]
Cn1c(NC(=O)c2cc(-c3ccc4c(c3)OCO4)nc3ccccc23)cc(=O)n(C)c1=O | . | 4.05 | . | 2.51µM | .
Cc1cccc(/N=C/c2c(O)[nH]c3ccccc23)n1 | . | / | . | 3.98µM | .
O=C(Nc1cccc(F)c1)N1CCC2(CC1)CCN(C(=O)c1cnccn1)CC2 | ? | / | . | .[11.4 µM] | .
Cc1cc2nc(-c3cccc(NC(=O)c4ccc(Br)o4)c3C)oc2cc1C | . | / | .[9.17 µM] | 7.9µM | .[0.0738 µM]
Oc1ccc(COCc2ccccc2)c2cccnc12 | 3.2µM | . | . | . | /
O=C(O)CCC(=O)c1cccc2ccccc12 | . | . | . | . | .
COCCCn1c(SCC(=O)NC2CCCC2)nnc1-c1ccco1 | . | . | . | . | /
Cc1cc(C(=O)Nc2cccc(C(=O)O)c2)oc1C | . | . | . | 16µM | .
Cc1ccc(S(=O)(=O)N2C(=O)CCC2C(=O)Nc2ccc3c(c2)OCCO3)cc1 (centres undefined) | . | 2.3 | . | . | .
c1ccc(COc2ccc(OCCOCCn3cncn3)cc2)cc1 | . | / | . | 16µM | .
SMILES | Epigenetic mod | PK Bst | Ub-GFP proteasome | FLuc inh | HBB splice mod
Cc1ccc2c(c1)[C@H]1OCC[C@H]1[C@@H](c1ccncc1)N2 | . | / | . | . | .
Cc1noc(C)c1-c1cc(NC2CCNCC2)ncn1 | .[9.22 µM] | / | . | .[2.29 µM] | .
O=C(NCc1nc2ccccc2[nH]1)[C@H]1C[C@@H]1[C@H](NP(=O)(c1ccccc1)c1ccccc1)c1ccccc1 | / | / | / | / | .
COc1cccc(-c2cc(C(=O)N3CC4(C)CC3CC(C)(C)C4)no2)c1 (centres undefined) | . | . | . | . | .
Cc1cccc(OCc2nc(-c3nonc3N)no2)c1C | . | . | . | . | .
Cc1cccc(NC(=O)c2cc3ccccc3o2)c1 | . | ? | . | 13µM | .
O=c1oc2ccccc2c(O)c1/C=N/c1nc(-c2ccc(O)c(O)c2)cs1 | .[9.22 µM] | / | .[9.17 µM] | .[11.4 µM] | .[9.22 µM]
COc1ccc(OCCSc2ncccn2)cc1 | . | / | . | 25.1µM | .
CC(C)(C)N1C(=O)c2ccc(C(=O)Nc3nccs3)cc2C1=O | . | / | . | 5.01µM | .
CN1CCc2cc(NC(=O)Nc3cccnc3)ccc21 | . | / | . | ? | .
Cc1occc1C(=O)Nc1cc(=O)n(C)c(=O)n1C | . | . | . | . | .
O=C(c1cc(-c2ccc(Cl)c(Cl)c2)on1)N1CCCC1 | . | / | . | . | .
CCCC(=O)Nc1nc(-c2ccc3c(c2)OCCO3)cs1 | / | / | . | . | .
CCCCCCN(CCCCCC)C(=O)Cc1c(-c2ccc(Cl)cc2)[nH]c2ccc(Cl)cc12 | . | / | . | . | /
CC(=O)[C@H](CC(C)C)NC(=O)[C@@H](CC(C)C)NC(=O)[C@H](CC(C)C)NC(=O)OCc1ccccc1 | . | / | 0.79µM | . | /
Nc1nc(-c2ccc3c(c2)CCCC3)cs1 | . | ? | . | 13µM | .

Screening data as filed in PubChem BioAssay.
